Shown are actives, neighbours in structure and some others; about 4.4% of the full set was active somewhere.
HPGD block = HPGD (human) dehydrogenase inhibition. purified HPGD, NADH fluorescence kinetic, PGE2 substrate. Potency, µM, for the others: top-dose activity change, negative = inhibition, usual class: inhibitors. 150,000 tested, 4.3% active. AID 894; active = well fitted inhibition curve with a large enough effect, not every such curve was filed as active; inconclusive = small, poorly fitted or top-dose-only effect, or another doubt; inactive = no such curve, though single readings can be large or run the other way
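NADH formation kinetics: reaction with 30 uM PGE2 and 1 mM NAD+ (final), 20 nM enzyme, Tris-HCl pH 8 with Tween 20, after 15 min compound preincubation at room temperature. Fluorescence change, last versus first of five reads.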
p53ts 39C tox = kills p53ts cells at the nonpermissive temperature; 130,000 tested, 1.5% active; Potency, µM (series often up to 46.1 µM), for inactives: top-dose activity change, negative = cell killing, hits mostly cytotoxic; H1299-p53A138V viability at 39C, ATP luminescence, 24 h; also: nearly all actives have a fitted effect of over 55% in size
p53ts 32C tox = kills p53ts cells at the permissive temperature | Potency, µM (doses to about 46.1 µM), for the others: at the top dose activity change, negative = cytotoxicity, usual class: cytotoxic | 130,000 tested, 0.93% active | H1299-p53A138V at 32C, ATP luminescence viability, 24 h | AID 924;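 also: 0% = DMSO and -100% = full killing by reference compound; nearly all actives have a fitted effect of over 55% in size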
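H1299-p53 A138V cells (temperature-sensitive p53) exposed 24 h to up to 46 uM compound at 32C, where p53 is wild-type in conformation. Viability read as ATP luminescence and normalised to DMSO and 100 uM tamoxifen. AC50 fitted with the Hill equation.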
12-hLO inh = blocks human 12-lipoxygenase activity; purified 12-hLO, xylenol orange hydroperoxide absorbance; Potency, µM (series often up to 57.1 µM), inactives show at the highest dose activity change, negative = inhibition, most hits filed as inhibitors; 150,000 tested, 0.12% active; AID 1452; also: nearly all actives have a fitted effect of over 55% in size
Target sequence (P18054 whole entry, looked up): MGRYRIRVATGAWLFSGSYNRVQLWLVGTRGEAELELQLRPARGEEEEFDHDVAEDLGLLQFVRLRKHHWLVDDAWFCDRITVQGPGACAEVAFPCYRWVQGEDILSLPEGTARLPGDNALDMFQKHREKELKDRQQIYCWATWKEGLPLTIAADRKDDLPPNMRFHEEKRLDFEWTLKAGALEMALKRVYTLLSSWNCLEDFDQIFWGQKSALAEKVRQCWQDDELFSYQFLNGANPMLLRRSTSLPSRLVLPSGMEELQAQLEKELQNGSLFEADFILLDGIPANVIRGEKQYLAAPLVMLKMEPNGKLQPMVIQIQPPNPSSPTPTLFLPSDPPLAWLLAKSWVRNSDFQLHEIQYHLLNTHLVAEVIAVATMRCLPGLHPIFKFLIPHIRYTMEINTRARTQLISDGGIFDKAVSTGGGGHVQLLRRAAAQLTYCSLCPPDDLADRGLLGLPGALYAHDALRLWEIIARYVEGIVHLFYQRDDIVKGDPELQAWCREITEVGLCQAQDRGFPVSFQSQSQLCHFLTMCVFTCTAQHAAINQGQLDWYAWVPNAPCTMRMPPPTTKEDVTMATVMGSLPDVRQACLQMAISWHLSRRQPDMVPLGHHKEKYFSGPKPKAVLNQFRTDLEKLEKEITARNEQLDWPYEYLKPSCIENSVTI
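150 nM 12hLO, 25 mM Hepes pH 7.0 + 0.01% Triton X-100; cpd preinc 15 min RT; 40 uM arachidonic acid, 30 min RT; Fe-XO 30 min; A573/A405 ratio as read-out.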
Starred values were filed as active, the others as inactive; ? = inconclusive; . = not tested or not shown; [ ] = another dose, or the depositor's remark. Unless noted, calls follow the shape of the dose curve; as a rule, active = well fitted curve in the direction sought with a large enough effect; inconclusive = small, poorly fitted or top-dose-only effect, or another doubt; inactive = no such curve, though single readings can be large; an effect the other way counts as inactive or inconclusive. Unless noted, % is scaled to controls: 0 for no effect and ±100 for the full control effect; potency is read from the fitted curve at half-maximal effect.

SMILES	HPGD block	p53ts 39C tox	p53ts 32C tox	12-hLO inh
Cc1ncoc1C(=O)Nc1ccc2c(c1)OCCO2	-3%	?	?	1%
CCc1cccc(NC(=O)Cn2c(=O)n(CC(=O)NCCc3ccccc3)c(=O)c3ccccc32)c1	.	6.3µM*	10µM*	.
CCOC(=O)c1c(-c2ccccc2Cl)csc1NC(=O)CSc1nc(C)cc(=O)[nH]1	14µM*	.	.	-2%
Cc1cc(OCCCSc2nc(-c3ccc(C(C)(C)C)cc3)nc3cc(=O)[nH]n23)ccc1Cl	.	16µM*	30%	.
Cc1ccccc1C(=O)Nc1cccc(-c2nc3cccnc3s2)c1	.	5%	0%	.
CCCCNC(=O)c1ccc2nc(-c3ccco3)c(-c3ccco3)nc2c1	25µM*	-12%	-8%	-6%
COC(=O)c1ccc(Nc2nc(-c3ccc(C)cc3)nc3ccccc23)cc1	.	13µM*	?	.
COc1ccc2cnn(-c3ccc(C)cc3)c(=O)c2c1OC	25µM*	.	.	-2%
CCOc1ccc(NC(=O)Cn2c(=O)n(CCCCC(=O)NCCc3ccc(Cl)cc3)c(=O)c3ccccc32)cc1	.	?	-3%	.
Cc1c(C(=O)N2CCC(C(=O)Nc3ccc(F)c(Cl)c3)CC2)sc2nc[nH]c(=O)c12	.	-16%	1%	.
Nc1c(C(=O)NCC2CCCO2)sc2nc3c(c(-c4ccco4)c12)CC/C3=C\c1ccco1 (stereo unspecified)	20µM*	.	.	-16%
Cc1ccc(C(=O)Nc2ccccc2C(=O)NC(CC(=O)O)C(=O)O)cc1 (stereo unspecified)	-13%	-25%	-24%	-4%
CCOCCn1c(SCCCc2ccccc2)nc2c1c(=O)[nH]c(=O)n2C	-4%	-13%	-15%	0%
C=C(CC(=O)O)C(=O)O (tested in a mixture with another compound)	-12%	-5%[9.22 µM]	0%[9.22 µM]	-3%[11.4 µM]
CC(=O)c1ccc(NC(=O)c2ccc(-c3nc(COc4ccc(C)cc4)c(C)o3)cc2)cc1	.	-10%	5%	.
O=C(NCc1ccccn1)c1ccc(Cl)cc1Cl	20µM*	-7%	-17%	-5%
N#Cc1c(-c2cccs2)nc(SCC(=O)c2cccs2)[nH]c1=O	16µM*	.	.	-3%
COC(=O)C1=C(C(=O)OC)[C@@H]2N(Cc3ccccc3)c3ccccc3[C@@]23C[C@@H](C(=O)OC)N(S(=O)(=O)c2ccc(OC)cc2)C3=N1	2%	.	.	-2%[11.4 µM]
O=[N+]([O-])c1ccccc1/C=N/n1c(-c2cccnc2)n[nH]c1=S	?	.	.	2%
O=C(C1CCC(CNc2c(N3CCCCC3)c(=O)c2=O)CC1)N1CCc2ccccc2C1 (stereo unspecified)	0.56µM*	3%	4%	9%
O/N=C/c1cc(Br)cc(Br)c1OCc1ccccc1	14µM*	.	.	-9%
COc1ccc(N=C2C(=O)Nc3c(C)cccc32)cc1	0%	0%	-7%	-8%
COC(=O)[C@@H]1C[C@H]1[C@@H](NC(=O)Oc1ccc(F)cc1)c1ccccc1	-6%	-11%	24%	0%
COc1ccc(N2CCN(C(=O)CN3C(=O)COc4ccc(S(=O)(=O)N5CCC(C)CC5)cc43)CC2)cc1	.	14%	9%	.
CC1CN(c2c(F)c(N)c3c(=O)c(C(=O)O)cn(C4CC4)c3c2F)CC(C)N1 (stereo unspecified)	-11%	.	.	-1%[0.00818 µM]
SMILES	HPGD block	p53ts 39C tox	p53ts 32C tox	12-hLO inh
O=C(OCc1nc2ccccc2s1)c1ccc(Br)s1	16µM*	-12%	2%	2%
C/C(N)=C(/C#N)C(=O)COC(=O)c1ccc(C)c(S(=O)(=O)N2CCCCC2)c1	13µM*	.	.	-7%
C#C[C@]1(O)CC[C@H]2C3CCC4=Cc5oncc5CC4(C)C3CCC21C (stereo partly specified)	-10%	.	.	.
O=C(Cn1cnc2c(nnn2Cc2ccc(Cl)cc2)c1=O)NCc1ccco1	16µM*	-12%	7%	-6%
COc1ccccc1CC(=O)NCc1ccc2c(c1)OCO2	14µM*	-12%	3%	-5%
CCOc1ccccc1C1C(C(=O)Nc2ccccc2)=C(C)Nc2c(C(=O)Nc3ccc(F)cc3)cnn21 (stereo unspecified)	.	15%	19%	.
CC(C)=CCc1c(O)cc2oc(C)cc(=O)c2c1O	4.5µM*	-19%	5%	0%
[N-]=[N+]=Nc1ccc(C(=O)CSC[C@H](NC(=O)CC[C@H](N)C(=O)O)C(=O)NCC(=O)O)cc1	-7%	.	.	.
COc1cc2[nH]c(=S)nc(NCC3CCCO3)c2cc1OC (stereo unspecified)	-7%	-5%	7%	0%
O=C(O)CC(C(=O)O)N1C(=O)/C(=C/c2ccc(-c3nc4ccccc4s3)o2)SC1=S (stereo unspecified)	25µM*	.	.	-9%

Screening data from PubChem.
